# Sampled rows, rich in hits. Any-hit rate of the full collection: about 3.8%.
# 697 NFkB inh – inhibitors of the PMA/ionomycin-induced NF-kB reporter in 697 B cells; actives 0.33% (n = 330,000); 697 B-cell NF-kB luciferase reporter, 16 h; AID 435022; inhibition, % at 4 µM; in the data active = inhibition above about 35%
# Bfl-1 A1 inh – inhibitors of the anti-apoptotic protein A1, read as caspase activation | AID 2462 | actives 0.066% (n = 330,000) | caspase activation, % (concentration not given with the values) | MEF A1-2A-BIM cells, Caspase-Glo 3/7 luminescence, 3 h; percent of clofoctol response, vehicle zero;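 active = over half of replicate activation scores above 10%, or exactly half above 10 with the replicate mean above 10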
# NTR1 agonist – activates human neurotensin receptor 1; P30989; NTR1-U2OS beta-arrestin-GFP spot imaging, agonist mode; activation, % at 20 µM; actives 0.17% (n = 330,000);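 active = activation at or above 40% of the spot to cytoplasm intensity ratio, with at least 20 cells analyzed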;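 also: 0% = DMSO without peptide and 100% = 100 nM NTR1 peptide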
# Target sequence (P30989 whole entry, looked up): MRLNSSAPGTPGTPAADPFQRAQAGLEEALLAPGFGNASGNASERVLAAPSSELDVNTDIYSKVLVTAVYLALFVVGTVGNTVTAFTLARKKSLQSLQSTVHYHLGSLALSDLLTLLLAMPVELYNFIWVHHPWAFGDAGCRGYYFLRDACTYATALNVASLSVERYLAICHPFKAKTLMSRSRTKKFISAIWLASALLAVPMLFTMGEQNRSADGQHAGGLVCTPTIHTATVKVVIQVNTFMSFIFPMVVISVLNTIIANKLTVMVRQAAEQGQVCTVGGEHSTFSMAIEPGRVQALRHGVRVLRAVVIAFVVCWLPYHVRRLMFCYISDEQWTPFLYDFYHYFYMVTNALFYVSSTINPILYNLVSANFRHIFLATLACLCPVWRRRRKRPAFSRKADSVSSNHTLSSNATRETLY
# Jurkat NFkB inh – inhibitors of the PMA/ionomycin-induced NF-kB reporter in Jurkat cells; PMA/ionomycin-induced NF-kB luciferase reporter, luminescence; inhibition, % at 4 µM; actives 0.53% (n = 330,000); AID 435003; in the data active = inhibition above about 50%
# Mdm2-MdmX inh – inhibitors of human Mdm2/MdmX interaction. O15151+Q00987. SaOS-2 split-luciferase Mdm2/MdmX complementation, luminescence. inhibition, % at 8 µM. actives 3% (n = 330,000). AID 485346;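 active = inhibition of at least 50% at 8 µM in the primary screen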
# Beta apoptosis – blocks beta cell apoptosis; protection from apoptosis, % (concentration not given with the values); INS-1E cytokine-induced death, ATP luminescence, 48 h; percent of positive-control rescue, neutral wells zero; actives 0.8% (n = 300,000); AID 435005;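 active = Every replicate reaches about 75%, or at least half do and their mean reaches it too, limit read from the data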;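 also: 0% = cytokine-treated negative control wells and 100% = positive control rescue; higher means more ATP so stronger rescue from cytokine killing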
# Mdm2-MdmX conf – confirmation of human Mdm2/MdmX interaction inhibitors | shares compounds with Mdm2-MdmX inh | Mdm2-MdmX binding, luminescent assay | inhibition, % at 8 µM | actives 55% (n = 10,000); in the data active = inhibition above about 40%
# Full FLuc ctr – counter-screen for Mdm2/MdmX inhibitors: full-length luciferase. shares compounds with Mdm2-MdmX inh. SaOS-2 full-length luciferase counterscreen, luminescence. inhibition, % at 8 µM. actives 77% (n = 6,200);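 active = mean inhibition at 8 µM reaching about 37%, which flags the compound as non-specific, limit read from the data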;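 also: p53-null SaOS-2 cells with luciferase driven by a doxycycline-inducible promoter; compound on cells about two nights before reading with doxycycline added after day one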
# * marks the source's active call; other numbers are inactive results; / = no result given.
SMILES,697 NFkB inh,Bfl-1 A1 inh,NTR1 agonist,Jurkat NFkB inh,Mdm2-MdmX inh,Beta apoptosis,Mdm2-MdmX conf,others
Nc1nc(N)nc(-c2cc([N+](=O)[O-])ccc2O)n1,-64,-2,0,9,77*,-4,63*,Full FLuc ctr=82*
Cn1cc([N+](=O)[O-])c(C(=O)Nc2cc(Oc3cccnc3)cc([N+](=O)[O-])c2)n1,29,0,10,38,82*,-9,7,
CCCCNc1c(-c2ccc(OC)c(SC3CCCCC3)c2)nc2ccc(C)cn12,-8,/,40,0,98*,/,46*,Full FLuc ctr=29
O=C(Nc1ccc(O)c2c(=O)cc(-c3cccc(Cl)c3)oc12)c1cccc(Cl)c1,-14,15*,5,3,81*,/,-9,
Cc1cc2c(cc1S(=O)(=O)N1CCN(c3cccc(C)c3C)CC1)OCCN2C,-7,0,0,-1,-8,-5,/,
Cc1ccc(NC(=O)CSc2nc3ccccc3c(=O)n2CCCC(=O)NCC2CCCO2)cc1 (centres undefined),-39,1,0,3,21,-3,/,
Cc1cc(/C=N/NC(=O)c2ccncc2)c(C)n1-c1ccccc1,-25,2,-1,-3,-7,-2,/,
CCCCN1CC(O)=C(c2nc(-c3ccc(Br)cc3)cs2)C1=N,0,0,3,2,80*,23,53*,Full FLuc ctr=63*
CCCCN(CCCC)CCNC(=O)c1cn(C)c2ccc(S(=O)(=O)N(C)C3CCCCC3)cc2c1=O,-31,-1,1,-14,30,-3,/,
CCOC(=O)[C@@H]1[C@H]2COc3cc(OC)ccc3[C@@H]2N2C(=O)N(c3ccc(Cl)cc3)C(=O)[C@@]12C,-27,2,1,-3,-5,-1,/,
Cc1cc(C)cc(C(=O)NCCC(=O)NCc2cc(=O)n(C)c(=O)n2C)c1,0,2,0,3,21,-2,/,
O=[N+]([O-])c1ccccc1-c1nc(-c2ccc(Br)o2)no1,-172,-2,1,-113,-157,-5,/,
Oc1ccc2c(ccc3[nH]cnc32)c1,-32,0,1,-3,29,-14,/,
N#Cc1c(-c2ccccc2)cc2nc3ccccc3n2c1N,-41,0,-3,-46,-28,9,/,
COc1cc(/C=C/C(=O)c2cccc([N+](=O)[O-])c2)cc(OC)c1OC,11,-1,18,5,52*,0,22,
C=CCC[C@H](Cc1ccc(F)cc1)C(=O)OC[C@@H](Cc1c[nH]c2ccccc12)NC(=O)[C@@H](CC=C)CC(=O)N(CCO)Cc1ccccc1,4,0,6,1,86*,9,13,
O=C(O)c1cccc(NC(=O)c2ccc3c(c2)C(=O)N(C2CCCCC2)C3=O)c1,-88,-1,0,-10,12,2,/,
COc1ccc(C(CNC(=O)c2cccc(N(C)C)c2)N2CCCC2)cc1 (centres undefined),-10,0,-2,-4,16,-2,/,
CC(C)(C)OC(=O)[C@H](Cc1ccccc1)NC(=O)c1nc[nH]c1C(=O)N[C@@H](Cc1ccccc1)C(=O)OC(C)(C)C,9,-1,39,21,86*,31,13,
CCN(CC)CCCN(Cc1cc2ccc(C)c(C)c2[nH]c1=O)C(=O)NC1CCCCC1,-7,-1,-2,-7,61*,-14,50*,Full FLuc ctr=74*
Cc1cc(Nc2ccc([N+](=O)[O-])cc2)c2ccccc2n1,-12,0,8,-4,93*,41,70*,Full FLuc ctr=55*
Cc1nnc(NCc2n[nH]c(=O)c3ccccc23)c2ccccc12,16,0,3,-3,75*,23,21,
COc1ccc(S(=O)(=O)N(C)C[C@H]2Oc3c(NC(=O)NC(C)C)cccc3C(=O)N([C@H](C)CO)C[C@@H]2C)cc1,-1,0,3,-2,5,-5,/,
O=c1cc(CSc2nc(NCc3ccccc3)c3ccccc3n2)nc2ccc(Cl)cn12,2,1,5,2,19,-32,/,
O=C(Nc1nc2ccc(F)cc2s1)C1CCN(S(=O)(=O)c2cc([N+](=O)[O-])ccc2Cl)CC1,-108,0,5,27,88*,111*,78*,Full FLuc ctr=25
